PubChem BioAssay AID1578 (Sanford-Burnham Center for Chemical Genomics, 2009)
Among all 290,000 compounds or so, about 3,000 (1%) were called active. This is one part of a sample in which actives are shown more often than they occur. Cut-off read from the data, not from the text of the source: active = inhibition mostly above about 36% (no sharp cut-off); inactive = mostly below about 34%.

Assay: inhibition of NOD1-driven NF-kB reporter – cell-based, luminescence, uHTS, primary screen (AID 1578);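 note: HEK-293T reporter cells stimulated with the NOD1 agonist gamma-tri-DAP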
Conditions: NOD1-driven NF-kB luciferase reporter cells, at 4 µM, active compounds read high

inhibition, active:
CN=c1scc(-c2cccs2)n1/N=C/c1ccccc1O 107%
CCOc1ccc(NC(=O)Nc2cccn(Cc3ccccc3)c2=O)cc1 44.3%
COc1cc(/C=N/O)ccc1OCc1ccc(C(=O)O)cc1 100%
CC(C)CNC(=S)N1CCC(C(=O)c2ccc(F)cc2)CC1 61.7%
Nc1ccccc1C#CC(=O)c1ccccc1 58.4%
CCOC(=O)C1CCCN(C(=O)CCCn2nnnc2CN2CCOCC2)C1 (centres undefined) 45%
O=C(NCc1ccccc1)C(=O)Nc1nc(C23CC4CC(CC(C4)C2)C3)cs1 89.4%
Cc1cccc(Cn2nnc3c2C(=O)c2ccccc2C3=O)c1 68.5%
O=C(/C=C/c1ccc([N+](=O)[O-])o1)NNC(=O)c1ccc(F)cc1 66.9%
COc1cccc(=O)c2c(C)n(-c3ccc(C(=O)O)cc3)c(C)c12 58.9%
COc1cc2c(cc1OC)CN(C(=O)CSc1nc(C)cc(C)c1C#N)CC2 54.2%
Cc1ccc(Cn2c3ccccc3c3cn[nH]c(=O)c32)cc1 59.1%
Cc1c(CCC(C)C)c(=O)n2c([nH]c3ccccc32)c1C#N 91.2%
COc1ccc(-n2c(SCC(=O)Nc3ncc(Cl)cc3Cl)nc3ccccc32)cc1 58.9%
CCC(=O)Nc1cc2nn(-c3ccc(C)cc3)nc2cc1C 58.2%
CS(=O)(=O)c1ccc(C(=O)NCCN2C(=O)S/C(=C\c3cccnc3)C2=O)cc1[N+](=O)[O-] 93.4%
CCOc1cccc(-c2nnc3sc(C4CCCCC4)nn23)c1 66.8%
O=C(NCc1ccccc1)C1CCCC1 67.7%
O=S(=O)(Nc1cc(Sc2cccc3cccnc23)c(O)c2ccccc12)c1ccccc1 109%
COc1cc(-c2noc(C)c2-c2ccc(N(C)C)nc2)cc(OC)c1OC 62%

inhibition, inactive:
COc1ccc(C(=O)C2CCCN(Cc3cc(Cl)ccc3O)C2)c(OC)c1 (centres undefined) -3.1%
O=C(c1cc(COc2ccc3ncccc3c2)on1)N1CCC(O)CC1 0.3%
Oc1[nH]c2ccc(Br)cc2c1N=NC(=S)Nc1ccc(F)cc1 -7.9%
O=S(=O)(Nc1cc(Sc2cccc3cccnc23)c(O)c2ccccc12)c1ccc(F)cc1 -23.7%
CC(C)C(NC(=O)C(C)N1C(=O)c2ccccc2C1=O)c1ccccc1 (centres undefined) -7.4%
Cc1ccc(C2C(=O)c3ccccc3C2=O)cc1 -11%
CCOC(=O)c1nc2sc(C)c(C)c2c(=O)[nH]1 4.3%
CSc1nc2c(c(=O)[nH]1)CCCC2 -21.3%
CCN1CCN(CC(=O)N2N=C(c3cccs3)CC2c2ccc(C)cc2)C(=O)C1=O (centres undefined) -19.6%
CCCS(=O)(=O)Nc1cc(C(F)(F)F)ccc1OCCOC -0.9%
CCC(CC)c1nc(NCCC(=O)O)c2ccccc2n1 -13.4%
O=[N+]([O-])c1ccc(Cl)c(CN2CCN(c3ncccn3)CC2)c1 -27.2%
O=C1CCCCN1CCC(=O)N1CCCC(N2CCN(c3ccccc3)CC2)C1 (centres undefined) -1%
COC(=O)CNC(=O)C(NC(=O)c1ccc(Cl)cc1)C(C)C (centres undefined) 1.3%
COc1ccc(C(CC(=O)O)NC(=O)c2cccs2)cc1 (centres undefined) -11.2%
CC1CCCC(C)N1C(=O)Cn1nnc(-c2ccc([N+](=O)[O-])cc2)n1 (centres undefined) -36.1%
O=c1[nH][nH]c(C(F)(F)F)c1C=NCc1cccc(Cl)c1 -0.4%
COc1cc(/C=N/n2nnnc2Nc2ccccc2)cc(OC)c1OC -36.9%
CCOC(=O)CC(=O)CSc1nc2ccccc2c(=O)n1-c1ccc(C(=O)N2CCOCC2)cc1 6.8%
O=C(CN1CCCN(S(=O)(=O)c2ccc(F)cc2)CC1)Nc1c(Cl)cccc1Cl -4.7%
CCCCCn1c2c(c(=N)c3ccccc31)CCC2 -13.6%
COCc1[nH]nc2c1C(c1cccc(OC)c1)C(C#N)=C(N)O2 (centres undefined) 4.9%
CN(C)N(C)C(=O)C(O)(c1ccccc1)c1ccccc1 -18.6%
CCCC(=O)NC(=S)Nc1cccc(Cl)c1N1CCCCC1 -26.4%
COc1ccc(Oc2ccc(/C=N/NC(=O)c3cccnc3)cc2[N+](=O)[O-])cc1 -17.7%
COc1ccc(/C=N/NC(=O)c2cc(C3CC3)[nH]n2)cc1OC -1.2%
COc1ccc(CCNC(=O)c2cc3sccc3n2C)cc1OC 5.4%
Cc1cc(C)nc(SCC(=O)Nc2ncc(C(F)(F)F)cc2Cl)n1 -28.9%
N#Cc1cccc(-n2c(-c3ccccc3)nnc2-c2ccccc2)c1C#N 11.5%
COCc1nnc(NC(=O)C2CCN(C(=O)c3ccco3)CC2)s1 -4%
CCOC(=O)c1sc(N(Cc2ccccc2)C(=O)COC(=O)c2ccccc2O)nc1C -48%
Fc1cccc(CNc2ncnc3cc(Cl)ccc23)c1F 0.2%
COc1ccccc1-c1cn[nH]c1-c1ccc(OCc2ccccc2F)cc1O 0%
COc1ccc(NC(=O)CSc2[nH]c(=O)cc(C)c2C#N)cc1OC -23.7%
Oc1ccc(Cl)cc1C=Nc1ccc2c3c(cccc13)CC2 38.7%
CC1(C)Cc2c(sc3[nH]c(=S)n(Cc4ccccc4)c(=O)c23)CO1 -3.1%
CCCOc1ccc(/C=N/Nc2ccccc2[N+](=O)[O-])c(O)c1 55.7%
Cc1ccc(OCC(O)CN2C(=O)NC(C)(C)C2=O)c(C)c1 (centres undefined) -16.8%
C1=Nc2c(Nc3ccccc3)ncnc2Oc2ccccc21 -21%
COc1ccc(COc2cc(-c3cccc(OC)c3)nc3ccc(NC(=O)c4ccc(OC)cc4)cc23)cc1 41.3%
COc1cccc(OC)c1Nc1nc(C)nc2c1nnn2Cc1ccccc1Cl -33.1%
CN(C)Cc1nc2c([nH]1)c(=O)n(C)c(=O)n2C 1.7%
CCOC(=O)CCSc1nc(-c2ccccc2)cc(C(F)(F)F)n1 -31.4%
COc1ccc(C(=O)N/N=C/c2ccc(OC)c(COc3ccc(F)cc3F)c2)cc1 38.8%
O=C(N/N=C(/c1ccccc1)c1ccncc1)c1ccc2c(c1)OCO2 -26.7%
Cc1ccc2nc(NCC(=O)NN)nc(-c3ccccc3)c2c1 -11.2%
COc1ccc(NC(=O)c2cc3ccc4c5ccccc5[nH]c4c3cc2O)cc1 -6.7%
CCOc1ccc(-c2nnc(NC(=O)Cc3ccc(OC)cc3)o2)cc1 -18.3%
Cc1nc(N2CCN(c3ccccn3)CC2)c2c(C)c(C(=O)Nc3c(F)cc(F)cc3Br)sc2n1 -28.6%
O=C(Nc1nc2cc3c(cc2s1)OCCO3)c1cccc(S(=O)(=O)N2CCOCC2)c1 5.8%
O=C(CN1C(=O)c2ccccc2S1(=O)=O)c1ccccc1 -2.1%
N#Cc1c(Sc2ncc(C(F)(F)F)cc2Cl)nsc1C/C=N\OCc1c(F)cccc1Cl 23.5%
COc1ccc(-c2nn(-c3ccccc3)cc2C(=O)O)cc1 18.9%
COc1ccc(NC(=O)[C@@H]2[C@@H]3C(=O)N(C4CCCCC4)C(=O)[C@@H]3C3c4ccccc4C=CN32)cc1 (some centres undefined) -4.8%
CC(C)CC(NC(=O)C1CCC(C)CC1)C(=O)N1CCN(c2ccccn2)CC1 (centres undefined) 0.1%
CCOC(=O)C1=C(O)c2ccccc2C(=O)/C1=C\c1ccc(CC)cc1 15.2%
O=S(=O)(c1ccc(Cl)cc1)n1cnc2ccccc21 -31.4%
O=C(CC(C(=O)O)c1ccc(Cl)cc1)c1ccccc1 (centres undefined) -13%
O=C(Nc1ccc(Oc2cccc(C(F)(F)F)c2)nc1)c1ccccc1 10.3%
Cc1cc(-c2nc3cccnc3s2)ccc1NS(=O)(=O)c1ccc2c(c1)OCCO2 -4%
COc1ccc(OC/C(O)=C(\C#N)c2nc3ccccc3[nH]2)cc1 -23.4%
CCc1nc(C)cn1S(=O)(=O)c1ccc(Br)cc1 -17.6%
CCOC(=O)CCCCCN(Cc1ccccc1)S(=O)(=O)c1ccc([N+](=O)[O-])cc1 -22.1%
COc1cc2[nH]c(C(=O)NN)c(N)c2cc1OC -7.9%
CN(C)CC(CCCCC(CN(C)C)C(=O)c1ccccc1)C(=O)c1ccccc1 (centres undefined) -4.1%
CCc1ccc(NC(=O)CSc2nnnn2-c2cccnc2)cc1 -28.4%
Nc1[nH]nc2nc3ccccc3cc12 -21.2%
COc1ccc(N(C(=O)c2ccco2)C(C(=O)NC2CCCC2)c2cccs2)c(OC)c1 (centres undefined) -2.6%
O=C(CN1CC[n+]2c(-c3cccs3)csc21)c1ccc(Br)cc1 5%
Cn1c(CO)cnc1SCc1ccc(Cl)cc1 -5.4%
CCCN1CN(Cc2ccccc2)CNC1=S -23.1%
COc1ccc2cc3cc(C(=O)NCCC(C)C)oc3nc2c1 -9.5%
O=[N+]([O-])c1ccc(Nc2ccc(F)cc2)cc1 -11.9%
COc1cc(/C=C/C(=O)O)cc(S(=O)(=O)N2CCc3ccccc3C2)c1OC -13.2%
Cc1nn(CC(=O)c2ccc(Cl)s2)c(C)c1[N+](=O)[O-] -20.3%
CCOC(=O)N1CCC(NCCNC(=O)c2ccccc2Cl)CC1 9.8%
CCOn1c(-n2nc(C)cc2C)nc2ccccc2c1=O 0.7%
O=C(NCc1ccccc1)C1=C[C@H](c2csc3ccccc23)C[C@H](OCc2ccc(CO)cc2)O1 -5.8%
CSc1ccc(OC2CCCCC2NS(=O)(=O)c2ccc(Cl)cc2)cc1 (centres undefined) 8.3%
